The text below walks through data of article PMC7819943, “Rice protein-binding microarrays: a tool to detect cis-acting elements near promoter regions in rice”.

Over roughly 68,000 sequences, “fluorescence intensity (a.u.)” has its median near 9,100; the highest 2% begin near 16,000. The sample as a whole holds a higher share of the highest values than the screen did.

Chain of OsWRKY34 (Q0JBA9 entry or part of it): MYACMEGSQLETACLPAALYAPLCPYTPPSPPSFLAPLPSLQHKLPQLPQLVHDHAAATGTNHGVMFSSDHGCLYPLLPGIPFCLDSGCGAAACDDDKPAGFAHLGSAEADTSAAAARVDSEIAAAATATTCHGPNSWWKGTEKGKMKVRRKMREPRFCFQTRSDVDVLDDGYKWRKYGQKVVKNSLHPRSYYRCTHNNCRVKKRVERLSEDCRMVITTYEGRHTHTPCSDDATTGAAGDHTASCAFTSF

This test deals with OsWRKY34 (Oryza sativa, UniProt Q0JBA9 1-250). Put plainly: protein-binding microarray (RPBM); PBS, 2% BSA, 51.3 ng/ul salmon testes DNA, 50 uM zinc acetate, 200 nM TF, 25 C, 1 h; high values mean tight binding. The conditions noted are these: protein: recombinant; tags: N-terminal polyhistidine and DsRed monomer fusion (pET32a); label: CyDye5-dUTP incorporated in the synthesized complementary strand; 3' TTTTT single-stranded linker to array surface; dsDNA, one strand shown. The method in brief:
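Using Ni–NTA, transcription factors fused N-terminally to polyhistidine and DsRed were purified after expression in E. coli BL21-CodonPlus. These were incubated at 200 nM with a blocked, double-stranded custom Agilent array for 1 h at 25 °C in a buffer containing 50 µM zinc acetate, and the array was washed. The binding signal is per-feature fluorescence intensity (arbitrary units) on an Axon 4000B scanner.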
On to “CCTAAATGGTTTTGCTTGGACACTTCTGGTTACCTTGCATCGGAGTCACCTAGTGCAG”, for which the binding signal was 11900 fluorescence intensity (a.u.).

As for “CCGTTTCAAAATATTTGACACCGTTGACTTTTTAGTACGTCGGAGTCACCTAGTGCAG”, the binding signal was 26800 fluorescence intensity (a.u.).

Turning to “TTCTCTTGCTTCCTTTTTGGTCATTTGAGATAGCTTTATCCGGAGTCACCTAGTGCAG”, the binding signal was 10300 fluorescence intensity (a.u.).

As for “ATGGTTCGATTATTGGTGGAGTTCTCTCTCGGTTTCTCCGCGGAGTCACCTAGTGCAG”, the binding signal was 10600 fluorescence intensity (a.u.).

In the case of “AGATTGGGTTTGGGTGGTGTGAGGATTGATTTGTTTTTTTCGGAGTCACCTAGTGCAG”, the binding signal was 17800 fluorescence intensity (a.u.).

Regarding “TTCTAAATTTGAAACGGTTTTATGACTTCTTTTCAGCGTTCGGAGTCACCTAGTGCAG”, the binding signal is 8520 fluorescence intensity (a.u.).

Turning to “AATGGTTTTATCGTTTTACGTGTGTACACCACTTATATATCGGAGTCACCTAGTGCAG”, the binding signal is 8060 fluorescence intensity (a.u.).

With “CTCGATTGCGTGTTGTAGATTTTGTGTTTTTGTTCTTGCGCGGAGTCACCTAGTGCAG”, the binding signal is 8030 fluorescence intensity (a.u.).

Regarding “TTCTTTTTCGTTTTCTTCTCATTCTTCTTTTTTTTCCTTTCGGAGTCACCTAGTGCAG”, the binding signal was 14300 fluorescence intensity (a.u.).

In the case of “AATTCTCGTCTTCTCGGAGGTTTCTGAGGGGAGGGAGAGGCGGAGTCACCTAGTGCAG”, the binding signal is 8480 fluorescence intensity (a.u.).

Turning to “GACACCACATAAAGACACCCATCCCCGTGATCAACTACCTCGGAGTCACCTAGTGCAG”, the binding signal was 8320 fluorescence intensity (a.u.).

Consider “GTTGATTTTTTTTAAATATGTTTGACCGTTCGTCTTATTCCGGAGTCACCTAGTGCAG”, for which the binding signal was 8600 fluorescence intensity (a.u.).

As to “TTTTTTTTCTTTCTGTTCTGTTTCTGTTGAGAAACAAAGACGGAGTCACCTAGTGCAG”, the binding signal was 8450 fluorescence intensity (a.u.).

On to “GATATGCATTTTCCCTGCTTTCCCTGCTTTTCCCCTTTTTCGGAGTCACCTAGTGCAG”, for which the binding signal was 16400 fluorescence intensity (a.u.).

On to “GGAGTGTGGCGGAGCGGGAGTTCGCGGGCGGACGGCGGGGCGGAGTCACCTAGTGCAG”, for which the binding signal is 11700 fluorescence intensity (a.u.).

Turning to “GCAGCGACGACATCTGACGGCCTCACCTACCTTTCGGTCTCGGAGTCACCTAGTGCAG”, the binding signal was 8460 fluorescence intensity (a.u.).

Turning to “AGGTTCACAATCTATCCGACTTTTGATTTTCTTTCAATTCCGGAGTCACCTAGTGCAG”, the binding signal was 9110 fluorescence intensity (a.u.).

“TTTTGACTTTCTCTTACACTGTTTGACCATTTATCTTATTCGGAGTCACCTAGTGCAG”: the binding signal is 14000 fluorescence intensity (a.u.).

Regarding “TACGCGTTATTTGTTTTTCGCAGCGTTTCCTTTTTTTTTTCGGAGTCACCTAGTGCAG”, the binding signal is 9540 fluorescence intensity (a.u.).

As for “TTAACTCGACAGTTTGTGTGTGATTTCAGTACTACCACGACGGAGTCACCTAGTGCAG”, the binding signal was 10400 fluorescence intensity (a.u.).

On to “TCCAACTTGGGGAGGGAGGGCCGTTTCAGCTCGGGCTTTTCGGAGTCACCTAGTGCAG”, for which the binding signal is 17200 fluorescence intensity (a.u.).

On to “AGTAGAGTATTTTTTTTTCTTTTTTGATTGATGGTGATAACGGAGTCACCTAGTGCAG”, for which the binding signal was 8320 fluorescence intensity (a.u.).

As for “GGTTTTGCGGTTGAGCGAAACGACCCAATGGGAATCAAGACGGAGTCACCTAGTGCAG”, the binding signal was 60000 fluorescence intensity (a.u.).

Turning to “ACTTGATTTACGAACAGACATTTTTTATTTTTCTACACCACGGAGTCACCTAGTGCAG”, the binding signal is 9230 fluorescence intensity (a.u.).

“TTTATTGTTGTTTTTGGGTTGGTTTGGTTTGATTCCGATGCGGAGTCACCTAGTGCAG”: the binding signal was 9120 fluorescence intensity (a.u.).

Take “GTCTTTTGATGCGACGCGATGTGACTCGCCCGACCCAACTCGGAGTCACCTAGTGCAG”: the binding signal was 8940 fluorescence intensity (a.u.).

Regarding “TGTTTTATTTTTAGGATACTTCTACCTTTTTTCGCTTTGACGGAGTCACCTAGTGCAG”, the binding signal is 9510 fluorescence intensity (a.u.).

As for “GCCCACCATTTCCCCAAACATTTCCACACATTCCTACAATCGGAGTCACCTAGTGCAG”, the binding signal was 13600 fluorescence intensity (a.u.).

As for “CGTGTGGGTGGGTGGGTGGAGTGGACTGGTTTCTGTGAGCCGGAGTCACCTAGTGCAG”, the binding signal is 18500 fluorescence intensity (a.u.).

Consider “AGTAAGAGATCTCAAATTGATATGGGTTCTTGTTTTATATCGGAGTCACCTAGTGCAG”, for which the binding signal is 8150 fluorescence intensity (a.u.).

For the sequence “ACGTAACACCTAGCAATTTTCTTCTCGCGAAATAAACAGTCGGAGTCACCTAGTGCAG”, the binding signal is 8500 fluorescence intensity (a.u.).

Take “CACCGTTGATTTTTTAGCACATGTTTGACCGTTCGTCTTACGGAGTCACCTAGTGCAG”: the binding signal is 12900 fluorescence intensity (a.u.).

On to “TGGTGTCTCATAATTCTCTACATGGTATCAAATACTGGTTCGGAGTCACCTAGTGCAG”, for which the binding signal is 9610 fluorescence intensity (a.u.).

Regarding “CTGGATTGATTGGGAGTGTTGGGTTTCGGGCTAGATCTGGCGGAGTCACCTAGTGCAG”, the binding signal is 9850 fluorescence intensity (a.u.).

As to “TCCCAAACCCCGCGCCGCCTCTTACCGCTTCGCGTCAGCTCGGAGTCACCTAGTGCAG”, the binding signal is 8490 fluorescence intensity (a.u.).

With “CAGCTATCGTTATTCTGAAGATCCACCAAGCACAATCTTACGGAGTCACCTAGTGCAG”, the binding signal was 8280 fluorescence intensity (a.u.).

In the case of “ATTATTTTTGGTTGTTCTATTTATTTTCTTAAAATAATTCCGGAGTCACCTAGTGCAG”, the binding signal is 11300 fluorescence intensity (a.u.).

In the case of “AGCGCGCGCAGCTTTGCAGGCGTGGTCGGGGTCGTTGTGCCGGAGTCACCTAGTGCAG”, the binding signal was 9700 fluorescence intensity (a.u.).

As for “TTGGATTGCAGTGGGGCGGACGGCGGTGGGCGGGGCTTCTCGGAGTCACCTAGTGCAG”, the binding signal is 27600 fluorescence intensity (a.u.).

Take “CTCTTTTCTTTCTTTTCTTTTCCTTTCTTTTTCCTTTCTTCGGAGTCACCTAGTGCAG”: the binding signal is 8540 fluorescence intensity (a.u.).

On to “CCTGTAATACTTTTGTTAATTCGATCCTACTACATCTTTACGGAGTCACCTAGTGCAG”, for which the binding signal is 10400 fluorescence intensity (a.u.).

Take “AACTTCAGTCCTTTTCCATCACATCAACCTGTCATATACACGGAGTCACCTAGTGCAG”: the binding signal was 8220 fluorescence intensity (a.u.).
